Results reported in ChEMBL document CHEMBL2218924, “A broad activity screen in support of a chemogenomic map for kinase signalling research and drug discovery” (Biochem J, 2013).

What was measured:
[1] = target: Tyrosine-protein kinase SYK (Homo sapiens) (UniProt P43405); conditions: at 10 µM
[2] = target: T1, Mitogen-activated protein kinase kinase kinase 7 (Homo sapiens) (UniProt O43318); conditions: at 1 µM
T1 sequence (whole entry): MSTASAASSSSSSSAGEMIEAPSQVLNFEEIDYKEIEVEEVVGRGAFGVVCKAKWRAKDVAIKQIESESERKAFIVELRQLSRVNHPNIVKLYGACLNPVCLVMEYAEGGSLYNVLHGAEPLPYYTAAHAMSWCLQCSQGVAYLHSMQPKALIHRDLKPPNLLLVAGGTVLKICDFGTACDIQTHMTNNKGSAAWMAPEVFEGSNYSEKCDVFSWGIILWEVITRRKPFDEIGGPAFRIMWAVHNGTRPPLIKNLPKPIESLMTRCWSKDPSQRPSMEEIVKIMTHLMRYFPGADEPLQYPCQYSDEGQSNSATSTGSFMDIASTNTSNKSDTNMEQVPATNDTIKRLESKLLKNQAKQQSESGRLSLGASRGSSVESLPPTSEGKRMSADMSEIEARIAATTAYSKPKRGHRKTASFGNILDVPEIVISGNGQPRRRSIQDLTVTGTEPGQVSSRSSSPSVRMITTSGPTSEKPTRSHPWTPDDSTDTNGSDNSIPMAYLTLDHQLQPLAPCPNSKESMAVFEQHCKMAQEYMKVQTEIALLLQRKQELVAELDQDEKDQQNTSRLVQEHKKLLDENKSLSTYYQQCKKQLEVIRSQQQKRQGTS

[3] = target: T1, Mitogen-activated protein kinase kinase kinase 7 (Homo sapiens); conditions: at 10 µM
[4] = target: T2, Serine/threonine-protein kinase TAO1 (Homo sapiens) (UniProt Q7L7X3); conditions: at 1 µM
T2 sequence (whole entry): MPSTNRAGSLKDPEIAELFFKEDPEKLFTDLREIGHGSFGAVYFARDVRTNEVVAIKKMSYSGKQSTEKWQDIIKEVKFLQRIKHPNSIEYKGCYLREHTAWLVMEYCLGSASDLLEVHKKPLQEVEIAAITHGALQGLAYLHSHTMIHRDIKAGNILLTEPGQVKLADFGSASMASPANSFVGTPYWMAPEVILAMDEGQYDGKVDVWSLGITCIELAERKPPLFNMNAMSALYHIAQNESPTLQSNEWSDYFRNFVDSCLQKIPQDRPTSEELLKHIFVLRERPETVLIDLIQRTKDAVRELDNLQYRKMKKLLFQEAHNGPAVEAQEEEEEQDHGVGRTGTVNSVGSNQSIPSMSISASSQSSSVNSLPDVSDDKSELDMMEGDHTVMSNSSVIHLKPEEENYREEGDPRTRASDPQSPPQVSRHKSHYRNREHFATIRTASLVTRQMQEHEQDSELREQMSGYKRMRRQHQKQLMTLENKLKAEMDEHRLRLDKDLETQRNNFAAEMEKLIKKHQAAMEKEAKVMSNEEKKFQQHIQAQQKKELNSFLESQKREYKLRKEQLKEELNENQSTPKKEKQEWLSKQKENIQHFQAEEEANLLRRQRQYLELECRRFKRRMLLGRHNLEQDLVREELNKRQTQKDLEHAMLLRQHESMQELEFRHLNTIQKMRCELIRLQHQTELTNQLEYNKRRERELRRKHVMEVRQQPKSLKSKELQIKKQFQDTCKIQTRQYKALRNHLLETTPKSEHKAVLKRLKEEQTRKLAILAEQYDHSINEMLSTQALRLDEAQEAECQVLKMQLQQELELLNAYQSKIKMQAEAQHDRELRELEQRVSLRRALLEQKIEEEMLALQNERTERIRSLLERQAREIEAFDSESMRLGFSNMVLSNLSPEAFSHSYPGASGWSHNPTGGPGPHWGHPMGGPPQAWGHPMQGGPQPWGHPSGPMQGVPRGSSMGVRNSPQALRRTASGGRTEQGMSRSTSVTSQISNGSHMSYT

[5] = target: T2, Serine/threonine-protein kinase TAO1 (Homo sapiens); conditions: at 10 µM
[6] = target: T3, Serine/threonine-protein kinase TAO2 (Homo sapiens) (UniProt Q9UL54); conditions: at 1 µM
T3 sequence (whole entry): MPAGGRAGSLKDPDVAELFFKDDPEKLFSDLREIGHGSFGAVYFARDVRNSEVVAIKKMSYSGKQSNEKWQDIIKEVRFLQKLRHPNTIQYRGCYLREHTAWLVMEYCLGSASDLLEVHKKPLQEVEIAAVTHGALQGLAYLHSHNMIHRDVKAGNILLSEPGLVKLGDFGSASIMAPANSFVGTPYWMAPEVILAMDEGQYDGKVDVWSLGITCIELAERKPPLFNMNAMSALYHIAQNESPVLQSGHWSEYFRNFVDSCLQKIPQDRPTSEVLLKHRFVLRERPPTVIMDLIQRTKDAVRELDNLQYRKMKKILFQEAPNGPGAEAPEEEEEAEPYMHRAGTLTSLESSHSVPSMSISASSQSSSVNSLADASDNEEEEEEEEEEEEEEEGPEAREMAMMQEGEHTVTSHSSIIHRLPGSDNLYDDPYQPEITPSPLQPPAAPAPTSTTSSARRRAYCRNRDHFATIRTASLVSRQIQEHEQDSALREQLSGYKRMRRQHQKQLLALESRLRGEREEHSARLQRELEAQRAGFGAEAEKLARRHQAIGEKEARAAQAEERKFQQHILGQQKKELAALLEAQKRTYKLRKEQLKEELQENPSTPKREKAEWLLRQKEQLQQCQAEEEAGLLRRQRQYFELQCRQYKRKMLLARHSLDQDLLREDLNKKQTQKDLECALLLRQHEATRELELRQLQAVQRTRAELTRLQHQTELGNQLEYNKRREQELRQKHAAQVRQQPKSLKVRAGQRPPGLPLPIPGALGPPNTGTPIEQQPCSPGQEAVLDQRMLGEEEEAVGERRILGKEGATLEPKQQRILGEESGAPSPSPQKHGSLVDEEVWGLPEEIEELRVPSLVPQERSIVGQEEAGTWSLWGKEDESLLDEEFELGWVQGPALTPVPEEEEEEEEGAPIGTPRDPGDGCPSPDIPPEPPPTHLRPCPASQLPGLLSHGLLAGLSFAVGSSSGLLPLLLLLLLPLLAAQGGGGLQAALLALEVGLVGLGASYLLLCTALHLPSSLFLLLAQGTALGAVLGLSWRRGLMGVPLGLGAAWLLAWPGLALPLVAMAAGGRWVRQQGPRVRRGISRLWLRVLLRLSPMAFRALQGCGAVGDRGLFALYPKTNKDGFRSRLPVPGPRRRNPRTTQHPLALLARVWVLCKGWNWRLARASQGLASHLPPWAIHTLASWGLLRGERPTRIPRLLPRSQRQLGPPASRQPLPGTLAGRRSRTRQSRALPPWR

[7] = target: T3, Serine/threonine-protein kinase TAO2 (Homo sapiens); conditions: at 10 µM
[8] = target: T4, Serine/threonine-protein kinase TAO3 (Homo sapiens) (UniProt Q9H2K8); conditions: at 1 µM
T4 sequence (whole entry): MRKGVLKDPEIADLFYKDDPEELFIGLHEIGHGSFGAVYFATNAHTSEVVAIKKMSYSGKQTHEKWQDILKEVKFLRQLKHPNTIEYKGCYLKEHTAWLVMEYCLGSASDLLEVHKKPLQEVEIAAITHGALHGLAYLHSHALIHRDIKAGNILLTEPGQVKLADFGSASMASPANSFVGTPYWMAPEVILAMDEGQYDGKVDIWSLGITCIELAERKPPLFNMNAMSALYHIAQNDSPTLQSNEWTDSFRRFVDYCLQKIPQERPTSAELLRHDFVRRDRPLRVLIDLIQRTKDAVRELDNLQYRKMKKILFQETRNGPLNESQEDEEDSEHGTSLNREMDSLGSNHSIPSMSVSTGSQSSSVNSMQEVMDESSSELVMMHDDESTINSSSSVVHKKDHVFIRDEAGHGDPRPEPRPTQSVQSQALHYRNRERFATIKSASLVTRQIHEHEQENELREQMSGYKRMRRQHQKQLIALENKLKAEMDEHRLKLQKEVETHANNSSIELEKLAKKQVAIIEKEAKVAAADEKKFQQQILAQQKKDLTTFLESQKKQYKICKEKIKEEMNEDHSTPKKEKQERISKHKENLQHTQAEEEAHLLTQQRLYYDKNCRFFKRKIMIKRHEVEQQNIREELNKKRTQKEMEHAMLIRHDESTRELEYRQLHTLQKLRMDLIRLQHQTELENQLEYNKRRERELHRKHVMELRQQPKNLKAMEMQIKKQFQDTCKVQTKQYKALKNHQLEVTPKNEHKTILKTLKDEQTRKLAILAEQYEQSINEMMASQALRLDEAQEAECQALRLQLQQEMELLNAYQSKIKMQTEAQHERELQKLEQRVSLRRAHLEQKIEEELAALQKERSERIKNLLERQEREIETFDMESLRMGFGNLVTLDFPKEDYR

[9] = target: T4, Serine/threonine-protein kinase TAO3 (Homo sapiens); conditions: at 10 µM
[10] = target: T5, Serine/threonine-protein kinase TBK1 (Homo sapiens) (UniProt Q9UHD2); conditions: at 1 µM
T5 sequence (whole entry): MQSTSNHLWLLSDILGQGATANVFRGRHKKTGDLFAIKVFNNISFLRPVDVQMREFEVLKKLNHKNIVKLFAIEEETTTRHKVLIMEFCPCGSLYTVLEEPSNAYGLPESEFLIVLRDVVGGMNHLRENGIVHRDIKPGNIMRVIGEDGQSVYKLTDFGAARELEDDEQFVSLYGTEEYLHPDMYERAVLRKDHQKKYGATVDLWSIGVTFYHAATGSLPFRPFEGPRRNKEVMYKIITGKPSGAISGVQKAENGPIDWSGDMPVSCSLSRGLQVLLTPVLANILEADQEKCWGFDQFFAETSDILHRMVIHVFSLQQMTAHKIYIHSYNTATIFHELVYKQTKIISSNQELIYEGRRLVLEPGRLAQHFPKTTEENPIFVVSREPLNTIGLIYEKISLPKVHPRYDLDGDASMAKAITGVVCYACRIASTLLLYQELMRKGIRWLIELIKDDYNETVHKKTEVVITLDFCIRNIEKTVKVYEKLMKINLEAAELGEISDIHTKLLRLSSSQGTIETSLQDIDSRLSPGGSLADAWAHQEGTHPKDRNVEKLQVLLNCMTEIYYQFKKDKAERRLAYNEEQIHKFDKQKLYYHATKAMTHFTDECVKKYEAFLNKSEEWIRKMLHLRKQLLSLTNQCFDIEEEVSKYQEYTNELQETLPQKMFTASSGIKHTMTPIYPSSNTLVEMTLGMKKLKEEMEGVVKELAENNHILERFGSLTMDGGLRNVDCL

Row | SMILES | residual activity [1] [%] | residual activity [2] [%] | residual activity [3] [%] | residual activity [4] [%] | residual activity [5] [%] | residual activity [6] [%] | residual activity [7] [%] | residual activity [8] [%] | residual activity [9] [%] | residual activity [10] [%]
1 | Nc1ccc2ncnc(NCCc3ccc(Oc4ccccc4)cc3)c2c1 | 78 | 92 | 72 | 103 | 88 | 90 | 91 | 110 | 92 | 94
2 | Oc1n[nH]c2nnc(-c3c(-c4ccccc4)nn4ccccc34)cc12 | 105 | 87 | 74 | 83 | 79 | 98 | 96 | 89 | 90 | 67
3 | N#Cc1cnc2cnc(NCc3cccnc3)cc2c1Nc1ccc(F)c(Cl)c1 | 2 |  | 87 |  |  |  |  | 18 | 7 | 5
4 | N#C/C(=C(\N)Sc1ccc(N)cc1)c1ccccc1C(F)(F)F | 78 | 101 | 85 | 89 | 99 | 102 | 104 | 99 | 91 | 31
5 | Nc1cccc(-c2cc3c(Oc4cccc(O)c4)ncnc3[nH]2)c1 | 3 | 48 | 8 | 82 | 39 | 78 | 26 | 84 | 37 | 70
6 | Ic1cccc(CSc2nnc(-c3ccncc3)o2)c1 | 96 |  | 82 | 63 | 47 | 88 | 85 | 93 | 89 | 15
7 | O=C1c2ccccc2-[n+]2ccc3c([nH]c4ccccc43)c21 | 90 | 93 | 82 | 96 | 86 |  | 90 | 89 | 90 | 58
